# What was measured:
# Conditions in all cases: concentration: 1 μM, replicates: in singlicate; n = 1
# MEK5 = tested on: T1, MEK5
# T1 construct: gene MAP2K5
# MEK6 = tested on: T2, MEK6
# T2 construct: gene MAP2K6
# MELK = tested on: MELK
# MERTK = tested on: MERTK
# MET = tested on: MET
# MINK = tested on: T3, MINK
# T3 construct: gene MINK1
# MKK7 = tested on: MKK7
# MKNK1 = tested on: MKNK1
# MKNK2 = tested on: MKNK2
# MLCK = tested on: T4, MLCK
# T4 construct: gene MYLK3
# MLK1 = tested on: T5, MLK1
# T5 construct: gene MAP3K9
# MLK2 = tested on: MLK2
# MLK3 = tested on: MLK3
# MRCKA = tested on: MRCKA
# MRCKB = tested on: T6, MRCKB
# T6 construct: gene CDC42BPB
# MST1R = tested on: MST1R
# MST1 = tested on: T7, MST1
# T7 construct: gene STK4
# MST2 = tested on: T8, MST2
# T8 construct: gene STK3
# MST3 = tested on: T9, MST3
# T9 construct: gene STK24
# MST4 = tested on: MST4
# 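Also: KINOMEscan kinase panel screen.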
Structure (SMILES),%Inh (MEK5),%Inh (MEK6),%Inh (MELK),%Inh (MERTK),%Inh (MET),%Inh (MINK),%Inh (MKK7),%Inh (MKNK1),%Inh (MKNK2),%Inh (MLCK),%Inh (MLK1),%Inh (MLK2),%Inh (MLK3),%Inh (MRCKA),%Inh (MRCKB),%Inh (MST1R),%Inh (MST1),%Inh (MST2),%Inh (MST3),%Inh (MST4)
Cc1ccc(O)cc1Nc1ccnc2ccc(C(C)(C)C)cc12 [GW856805],86%,25%,8%,46%,0%,10%,40%,0%,30%,4%,11%,19%,19%,0%,0%,0%,0%,28%,12%,36%
COC(=O)Nc1nc2cc(Oc3ccc(NC(=O)Nc4cccc(SC)c4)cc3)ccc2[nH]1.Cl [GW697999],55%,0%,0%,89%,21%,23%,0%,32%,65%,0%,0%,0%,0%,14%,0%,29%,4%,0%,0%,0%
Cc1ccc(C)c(NC(=O)Nc2ccc(C)c(-c3ccc(C(=O)Nc4ccncc4)cc3)c2)c1 [GSK1398473],3%,0%,81%,22%,0%,6%,0%,0%,4%,0%,0%,0%,0%,24%,21%,26%,0%,34%,0%,0%
O=C1NC(=O)C(c2ccccc2Cl)=C1Nc1cccc(Cl)c1 [SB-342409],53%,0%,0%,1%,0%,0%,23%,0%,18%,3%,0%,28%,0%,11%,14%,0%,3%,8%,0%,0%
N#CC1(c2cccc(C(=O)Nc3cccc(Oc4ccc5nc(NC(=O)C6CC6)sc5n4)c3)c2)CC1,99.1%,18%,1%,80%,2%,54%,0%,40%,0%,36%,1%,22%,17%,0%,0%,0%,4%,8%,0%,4%
COc1cc(Nc2nccc(N3CCC(NS(=O)(=O)c4ccc(NC(C)=O)cc4)CC3)n2)cc(OC)c1OC [GSK1379825],88%,24%,19%,38%,0%,0%,15%,0%,83%,0%,52%,0%,51%,92.3%,80%,13%,0%,19%,0%,0%
CS(=O)(=O)c1cccc(CNc2nc(Nc3ccc4c(c3)CCC(=O)N4)ncc2C(F)(F)F)c1,48%,0%,26%,56%,83%,85%,0%,0%,58%,0%,99.7%,93.9%,96.4%,0%,0%,1%,0%,11%,0%,25%
Cl.O=C(Nc1ccc(Oc2ccc3[nH]c(NC(=O)c4ccco4)nc3c2)cc1)Nc1cc(C(F)(F)F)ccc1F [GW683134],85%,0%,0%,99.6%,83%,0%,0%,46%,93.5%,15%,28%,28%,49%,15%,0%,41%,17%,0%,8%,0%
O=C(O)C(F)(F)F.O=c1[nH]ccc2nc(N[C@@H]3CCNC3)nc(Nc3ccc4c(c3)S(=O)(=O)CC4)c12 [GSK2181306],99.9%,68%,92.2%,91.7%,26%,96.6%,0%,3%,24%,98.1%,79%,9%,61%,26%,54%,1%,95.9%,80%,96.6%,95.5%
Cc1ccc(NC(=O)c2ccnc(N3CCCCC3)c2)cc1-c1ccc(C(=O)NCC2CC2)cc1 [GW775610],1%,6%,0%,3%,0%,5%,0%,0%,33%,0%,0%,0%,4%,0%,9%,4%,13%,32%,30%,0%
